This note sets out measurements from PMC4336329 (PLoS ONE, 2015).

The whole screen tested about 310,000 compounds, of which about 14,000 (4.5%) showed an effect of 50% or more. The effect is printed as a negative number. Shown is part of a subset that was picked to be rich in strong results.
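Further: peak tail current of the secondary pulse compared with the same well before compound.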

The target of the test is human ether-à-go-go-related gene (hERG) potassium channel (human, UniProt Q12809). Description: primary screen, population patch clamp on CHO cells stably expressing hERG; higher = less effect of the substance.
Chain of human ether-à-go-go-related gene (hERG) potassium channel (Q12809 whole entry, looked up): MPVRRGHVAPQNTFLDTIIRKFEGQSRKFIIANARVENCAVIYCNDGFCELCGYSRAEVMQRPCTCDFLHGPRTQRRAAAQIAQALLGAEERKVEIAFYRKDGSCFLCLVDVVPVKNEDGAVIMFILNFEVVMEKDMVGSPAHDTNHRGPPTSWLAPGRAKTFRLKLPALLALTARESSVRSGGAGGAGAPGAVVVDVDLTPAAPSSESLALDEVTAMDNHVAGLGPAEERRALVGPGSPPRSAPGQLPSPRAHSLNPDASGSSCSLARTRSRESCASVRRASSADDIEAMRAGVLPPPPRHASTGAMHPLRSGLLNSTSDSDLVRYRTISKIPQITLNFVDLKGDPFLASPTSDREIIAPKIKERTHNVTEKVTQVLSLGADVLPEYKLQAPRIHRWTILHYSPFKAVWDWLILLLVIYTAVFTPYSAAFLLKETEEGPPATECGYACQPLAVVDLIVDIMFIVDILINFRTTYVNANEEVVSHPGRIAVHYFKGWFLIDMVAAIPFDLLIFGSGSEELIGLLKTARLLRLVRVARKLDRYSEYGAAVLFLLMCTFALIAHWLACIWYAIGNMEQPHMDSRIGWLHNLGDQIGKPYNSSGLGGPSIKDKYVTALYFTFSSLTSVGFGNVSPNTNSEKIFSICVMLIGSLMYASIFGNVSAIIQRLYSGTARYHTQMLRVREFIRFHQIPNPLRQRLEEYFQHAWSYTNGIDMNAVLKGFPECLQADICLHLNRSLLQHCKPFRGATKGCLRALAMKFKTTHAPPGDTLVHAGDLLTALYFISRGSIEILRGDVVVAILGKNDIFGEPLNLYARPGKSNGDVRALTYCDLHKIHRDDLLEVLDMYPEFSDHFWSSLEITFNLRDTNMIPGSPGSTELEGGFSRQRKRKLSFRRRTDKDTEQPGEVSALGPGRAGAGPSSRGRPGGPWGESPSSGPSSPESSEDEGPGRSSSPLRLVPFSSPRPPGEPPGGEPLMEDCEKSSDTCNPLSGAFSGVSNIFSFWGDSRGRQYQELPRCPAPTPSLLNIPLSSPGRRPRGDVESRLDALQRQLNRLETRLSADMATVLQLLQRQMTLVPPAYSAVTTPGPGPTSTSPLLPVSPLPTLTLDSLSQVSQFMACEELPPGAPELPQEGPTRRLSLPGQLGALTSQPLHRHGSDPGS
Take `CCOC(=O)c1c(NC(=O)CSc2nnc(Cc3ccccc3)o2)sc(C)c1C`: the “hERG current change (%, negative = inhibition) at 10uM” value is given as 13.8%. As for `Cc1nn(C(C)C(=O)NCCCN2CCCCCC2)c(=O)c2c1sc1ccccc12` (stereo not shown), the “hERG current change (%, negative = inhibition) at 10uM” value is given as -28.1%. With `COc1ccc(CN2CCN(C3CCC3)CC2CCO)c(C)c1C` (stereo not shown), the “hERG current change (%, negative = inhibition) at 10uM” value is 0.432%. Take `CCOc1ccc(S(=O)(=O)N2CCOCC2)cc1NC(=O)CN1C(=O)NC(C)(c2ccccc2)C1=O` (stereo not shown): the “hERG current change (%, negative = inhibition) at 10uM” value is given as -52.6%. As for `CC(C)CNC(=O)/C(C#N)=C1\N=C(NC(=O)c2ccco2)c2ccccc21`, the “hERG current change (%, negative = inhibition) at 10uM” value was -60.4%.

In the case of `Cn1cnc2c1c(=O)n(Cc1cccc(F)c1)c(=O)n2C`, the “hERG current change (%, negative = inhibition) at 10uM” value is listed as 12%. As for `O=C(N[C@@H]1CCC(=O)N(CC[C@H](Sc2ccccc2)c2ccccc2)CC1)OCc1ccccc1`, the “hERG current change (%, negative = inhibition) at 10uM” value is -24%. As for `O=c1cc(Nc2cccc(Br)c2)[nH]c(=O)[nH]1`, the figure is -11.5%; as for `CN1CCN(c2oc(-c3ccccc3)nc2S(=O)(=O)c2ccc(Br)cc2)CC1`, -68.6%; as for `CCN(CC(=O)NCc1cccs1)C(=O)c1ccc([N+](=O)[O-])o1`, -33.8%.

Consider `COc1ccc(NC(=O)CC(C)CC(=O)NCc2ccccc2)c(OC)c1` (stereo not shown), for which the “hERG current change (%, negative = inhibition) at 10uM” value is on record as -0.642%. With `C[C@@H]1CN(C2CCN(Cc3nc(C(c4ccccc4)c4ccccc4)no3)CC2)C[C@H](C)O1` the figure was -38.6%.

Consider `CC(=O)Nc1ccc(OCCOc2ccc([N+](=O)[O-])cc2)cc1`, for which the “hERG current change (%, negative = inhibition) at 10uM” value is reported as 0.991%. In the case of `CSc1ncc(CN2CCCC(C(=O)c3cccc(Cl)c3)C2)cn1` (stereo not shown), the “hERG current change (%, negative = inhibition) at 10uM” value is given as -47.1%. Take `NC(=O)CSc1n[nH]c(-c2ccco2)n1`: the “hERG current change (%, negative = inhibition) at 10uM” value was 24%. As for `CN(CCO)S(=O)(=O)c1ccc2c(c1)C(=NN)c1cc(S(=O)(=O)N(C)CCO)ccc1-2`, the figure is 9.76%; as for `Br.CCN(CC)CCn1c(=N)n(CC(=O)c2ccc(Br)s2)c2ccccc21`, -76.9%; as for `Cc1ccc(C2(c3ccccc3)NC(=O)N(CC(=O)NC3CCS(=O)(=O)C3)C2=O)cc1C` (stereo not shown), -9.17%. As for `CC(=O)c1ccc(N2Cc3ccccc3C2=NC(=O)c2cccs2)cc1`, the figure is -20.6%.

`CN(Cc1ccc(C(F)(F)F)cc1)C(=O)C1CCC(=O)N(C2CC2)C1` (stereo not shown): the “hERG current change (%, negative = inhibition) at 10uM” value is recorded as -51.7%.

As to `O=C(c1ccc(F)c(S(=O)(=O)N2CCOCC2)c1)N1CCN(c2ccc(F)cc2)CC1`, the “hERG current change (%, negative = inhibition) at 10uM” value is on record as -60.5%. Consider `CC(=O)Nc1ccc(NC(=S)NC(=O)/C=C/c2ccc(Cl)cc2)cc1`, for which the “hERG current change (%, negative = inhibition) at 10uM” value is reported as 17.7%. With `Cc1ccccc1Nc1nnc(SCC(=O)Nc2ccccc2[N+](=O)[O-])s1` the figure was 3.5%; with `CC(C)CC(COCc1ccc([N+](=O)[O-])cc1)N1CCN(C(=O)c2ccc(C(F)(F)F)cc2)CCC1=O` (stereo not shown), -67.1%; with `NC(=O)C1CCN(C(=O)c2ccc(OCC(=O)Nc3cccc(C(F)(F)F)c3)cc2)CC1`, 1.96%. Turning to `COc1ccc(S(=O)(=O)N2CCOCC2)cc1NC(=O)CSc1ccccc1`, the “hERG current change (%, negative = inhibition) at 10uM” value is recorded as -53.9%. With `CCCNC(=O)c1nn2cc(Br)cnc2c1Br` the figure was -69.2%. As for `NC(=O)c1ccc(-n2nnnc2SCC(=O)Nc2ccccc2F)cc1`, the figure is 18.9%; as for `COc1ccc(NC(=O)CCCc2ccc(OC)c(C)c2)cc1`, 3.93%.

On to `CCOC(=O)C1=C(c2ccccc2)NC(N)=NC1c1ccc(OCc2ccc(Cl)cc2)c(OC)c1` (stereo not shown), for which the “hERG current change (%, negative = inhibition) at 10uM” value is -36.8%. For the molecule `O=C(CSc1nnc(-c2cccs2)o1)N1CCCc2ccccc21`, the “hERG current change (%, negative = inhibition) at 10uM” value was determined as 3.02%. With `O=C(NCCO)/C(=C/c1cccc([N+](=O)[O-])c1)NC(=O)c1ccco1` the figure was 26.5%. Take `O=C(CN1CCc2ccccc2C1)Nc1cc(S(=O)(=O)N2CCOCC2)ccc1N1CCCC1`: the “hERG current change (%, negative = inhibition) at 10uM” value was 0.983%. Regarding `Cn1c(CNC(=O)c2ccccc2)nnc1SCC(=O)N1CCN(c2ccccc2)CC1`, the “hERG current change (%, negative = inhibition) at 10uM” value was 1.77%. As for `CCc1ccc(NC(=O)CN2CCCN(S(=O)(=O)c3ccc(F)cc3)CC2)cc1`, the figure is -63.9%; as for `CN(C)c1cc(C(F)(F)F)nc(-c2ccccn2)n1`, -0.728%. With `CC(C)Cc1nnc(NC(=O)C23CC4CC(CC(C4)C2)C3)s1`, the “hERG current change (%, negative = inhibition) at 10uM” value stood at 5.58%.

For `CCn1cc(CN2CCC(C(=O)Nc3ccc(Oc4cccnc4)cc3)CC2)cn1`, the “hERG current change (%, negative = inhibition) at 10uM” value is -19%.

For the molecule `CCc1nc2ccccc2n1Cc1ccc(F)cc1`, the “hERG current change (%, negative = inhibition) at 10uM” value turned out to be -0.73%.

With `Cc1nc2c(ccc3nc(NC(=O)c4ccc(S(=O)(=O)N(C)C)cc4)sc32)s1`, the “hERG current change (%, negative = inhibition) at 10uM” value is reported as 15.2%.

In the case of `Cc1cc(C)c2c(c1)/C(=N/NS(=O)(=O)c1ccccc1)CCC2`, the “hERG current change (%, negative = inhibition) at 10uM” value is 7.48%. As for `O=C(COc1ccc(Br)cc1Cl)NNC(=O)c1ccccc1`, the figure is 2.57%; as for `Cc1ccc(/C=C(\NC(=O)c2ccccc2)C(=O)NC2CCN(Cc3ccccc3)CC2)o1`, -55.5%; as for `CC1(C)Cc2cccc(OCC(=O)N3CCN(c4cccc(Cl)c4)CC3)c2O1`, -4.1%.

Consider `CC1CC(C)CN(CC(=O)Nc2ccc(S(N)(=O)=O)cc2)C1` (stereo not shown), for which the “hERG current change (%, negative = inhibition) at 10uM” value is 13.7%. Consider `Cc1ccc2c(c1)CCCN2N=O`, for which the “hERG current change (%, negative = inhibition) at 10uM” value is listed as 0.938%.

In the case of `CCOc1ccc(NC(=O)CN(C)C(=O)c2c(-c3c(F)cccc3Cl)noc2C)cc1OCC`, the “hERG current change (%, negative = inhibition) at 10uM” value is given as -3.83%. As for `COc1ccc(CC2(CO)CCN(Cc3ccncc3)CC2)cc1`, the figure is -21.2%.

For `COc1cccc(Oc2ccc(S(=O)(=O)N3CCCC3)cc2[N+](=O)[O-])c1`, the “hERG current change (%, negative = inhibition) at 10uM” value is listed as -57.1%.

With `CC(C)(CO)Nc1ccc([N+](=O)[O-])cc1[N+](=O)[O-]`, the “hERG current change (%, negative = inhibition) at 10uM” value is listed as -8.26%.

For the molecule `COc1ccccc1CNC(=O)CCCOc1cc(=O)n(C)c2ccccc12`, the “hERG current change (%, negative = inhibition) at 10uM” value is 4.57%. With `C/C(=N\NC(N)=O)c1ccc(-n2ccnc2)cc1` the figure was 10.9%. For the molecule `O=C(CN(Cc1ccccc1)C(=O)c1csnn1)NCc1ccccc1`, the “hERG current change (%, negative = inhibition) at 10uM” value came out at 8.5%. As to `COC(=O)c1sc(S(=O)(=O)Nc2ccc(Br)cc2)c(C(=O)OC)c1C`, the “hERG current change (%, negative = inhibition) at 10uM” value is reported as 2.75%. With `O=C(NCCCn1ccnc1)c1ccc(Cl)c(Cl)c1` the figure was -17.3%. Turning to `CCc1c(C)nc2ncnn2c1N1CCC(C(=O)NCc2cccs2)CC1`, the “hERG current change (%, negative = inhibition) at 10uM” value was -44.4%. With `O=C(COc1cc(Cl)c(Cl)cc1Cl)NCCN1CCOCC1` the figure was -7.1%; with `Cc1cc(NCCCN2CCOCC2)n2ncc(-c3ccc(Cl)cc3)c2n1`, 0.66%. As for `Cc1cccc(N2CCN(C(=O)C3COc4ccccc4O3)CC2)c1C` (stereo not shown), the figure is -17.4%.

Consider `O=C(O)CCC(=O)N1CCN(c2ccc(C(=O)c3ccc(F)cc3)cc2)CC1`, for which the “hERG current change (%, negative = inhibition) at 10uM” value was 0.927%. With `CCOC(=O)C1=C(C)NC(=S)NC1c1ccc(OCC(=O)N2CCCCCC2)c(OC)c1` (stereo not shown) the figure was 14.2%; with `CCCCn1c(N)c(N(CCOC)C(=O)CSCc2cccc(C)c2)c(=O)[nH]c1=O`, 9.08%. For the molecule `O=C(CN1CCOCC1)Nc1ncc(Br)cc1Br`, the “hERG current change (%, negative = inhibition) at 10uM” value is reported as -20.3%.

For the molecule `COc1cc(/C=N/NC(=O)CNC(=O)c2ccco2)ccc1O`, the “hERG current change (%, negative = inhibition) at 10uM” value is given as 7.95%. For the molecule `O=[N+]([O-])c1ncn(C23CC4CC(CC(C4)C2)C3)n1`, the “hERG current change (%, negative = inhibition) at 10uM” value is recorded as -8.76%.

Regarding `O=C1CSC(c2cccnc2)N1c1cccc(Cl)c1` (stereo not shown), the “hERG current change (%, negative = inhibition) at 10uM” value is -1.13%. For the molecule `CCOC(=O)C1CCCN(Cc2cc(=O)oc3cc(C)c(C)cc23)C1` (stereo not shown), the “hERG current change (%, negative = inhibition) at 10uM” value worked out at -19.3%.

On to `CC(N)Cc1ccccc1Sc1ccc(O)cc1.O=C(O)C(=O)O` (stereo not shown), for which the “hERG current change (%, negative = inhibition) at 10uM” value was -35.5%.

`COc1cc(=O)n(C)c2ccccc12`: the “hERG current change (%, negative = inhibition) at 10uM” value is reported as -4.88%. With `CC(C)CCn1c(N2CCC(C(N)=O)CC2)nc2c1c(=O)[nH]c(=O)n2C` the figure was 11.1%; with `Cc1ccc(OCC(=O)N/N=C\c2cccn2C)c([N+](=O)[O-])c1`, -8.65%; with `C=CCOc1ccccc1CNc1cccc(F)c1`, 14.2%. `O=C(O)c1cc(-c2cccc(Cl)c2)nc2nc(N3CCCCC3)sc12`: the “hERG current change (%, negative = inhibition) at 10uM” value is 8.18%. Consider `Cl.O=S(=O)(NCC(c1ccco1)N1CCCCC1)c1ccccc1C(F)(F)F` (stereo not shown), for which the “hERG current change (%, negative = inhibition) at 10uM” value is given as -6.8%. With `Cc1ccc(S(=O)(=O)N2CCN(CC(O)COc3ccccc3)CC2)cc1` (stereo not shown) the figure was -16.2%; with `O=C(Cn1nc(-c2ccccc2)c2ccccc2c1=O)NN1CCOCC1`, 5.24%; with `COc1cc(OC)cc(C(=O)N2CCN(C(=O)c3cccc(F)c3)CC2)c1`, -3.19%. With `CC(CCN1C(Nc2ccccc2)=NC[C@@H]1Cc1ccccc1)c1ccccc1` (stereo partly shown) the figure was -74.8%; with `Cn1nc(C(=O)N2CCN(S(=O)(=O)/C=C/c3ccccc3)CC2)c2ccccc2c1=O`, -65.1%. With `CCN1CCN(c2ccc(S(=O)(=O)N3CCCCC3)cc2NC(=O)c2ccc(F)cc2)CC1` the figure was -56.5%; with `CCN1CCN(CCCNC(=O)c2ccc(NC(=O)C3=C(C)OCCS3)cc2)CC1`, 17.6%. In the case of `Cl.NC(=NCc1ccccc1)NC(=O)c1nc(Cl)c(N)nc1N`, the “hERG current change (%, negative = inhibition) at 10uM” value is recorded as -54.2%. With `COc1cccc(OC)c1OCC(O)CN1CCN(c2ccccc2F)CC1.Cl` (stereo not shown) the figure was -12.2%.

In the case of `CCN(CC)CCCNC(=S)Nc1ccc(Br)cc1`, the “hERG current change (%, negative = inhibition) at 10uM” value is reported as -53.2%. As for `CCOc1ccc(NC(=O)C(CC)n2nc(C)c3c(C)n(-c4ccccc4)nc3c2=O)cc1` (stereo not shown), the figure is -30.1%; as for `COc1ccc(N(C(=O)Cn2nnc(-c3ccccc3F)n2)C(C(=O)NCC2CCCO2)c2ccc(Cl)cc2)cc1` (stereo not shown), 22.6%; as for `COCCNC(=S)NN(c1ccccc1)c1ccccc1`, -1.18%. With `CC1(C)CC(C(=O)NCCC(c2ccccc2)c2ccco2)CCO1` (stereo not shown) the figure was -9.31%.
